Compounds without any hit were thinned out: in the full panel of roughly 79,000, 15% have a hit. Active and inactive are the calls of the source. No stated cut-off is given here; in the data, active means growth inhibition above about 70%; inactive means the rest.
Experiments:
[1] = NCI Yeast Anticancer Drug Screen. Data for the rad52 strain (AID 147);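 further: 0% = growth of vehicle-treated control cultures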; details: S. cerevisiae rad52 mutant growth inhibition, hits give high values
In short: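 Here a repair-compromised yeast strain receives each compound; its growth is then quantified and normalised to vehicle-only controls.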

[2] = NCI Yeast Anticancer Drug Screen. Data for the wt1 strain (AID 149);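 further: 0% = growth of vehicle-treated wt1 cultures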; details: S. cerevisiae wt1 strain (SPY 50644) growth inhibition, hits give high values
In short: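 wt1 strain grown with compound or vehicle; inhibition taken from the growth difference.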

[3] = NCI Yeast Anticancer Drug Screen. Data for the rad50EPP+ strain (AID 151);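 further: 0% = growth of vehicle-treated control cultures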; details: S. cerevisiae rad50 mutant strain, hits give high values
In short: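 Read-out is yeast growth inhibition relative to vehicle; cells used were the rad50EPP+ strain.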

[4] = NCI Yeast Anticancer Drug Screen. Data for the mgt1 strain (AID 153); details: S. cerevisiae mgt1 mutant growth inhibition, hits give high values
In short: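 Measured: inhibition of mgt1 yeast growth by compound, normalized to vehicle-treated cultures.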

[5] = NCI Yeast Anticancer Drug Screen. Data for the rad50 strain (AID 155);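 further: 0% = growth of vehicle-only cultures of the same strain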; details: S. cerevisiae rad50 strain growth inhibition, hits give high values
In short: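 DNA repair mutant yeast, compound exposure, growth read-out; inhibition is taken relative to vehicle.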

[6] = NCI Yeast Anticancer Drug Screen. Data for the mec2-1 strain (AID 157); details: S. cerevisiae mec2-1 strain, hits give high values
In short: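 Using mec2-1 yeast: add compound, measure growth, express inhibition versus vehicle-treated cultures.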

[7] = NCI Yeast Anticancer Drug Screen. Data for the rad14 strain (AID 159);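 further: 0% = growth of vehicle-treated control cultures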; details: S. cerevisiae rad14 strain growth inhibition, hits give high values
In short: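 DNA repair-defective yeast, compound-exposed; % growth inhibition derived by comparison with vehicle-treated controls.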

[8] = NCI Yeast Anticancer Drug Screen. Data for the sgs1 mgt1 strain (AID 161);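 further: 0% = growth of cultures given vehicle only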; details: S. cerevisiae sgs1 mgt1 strain, hits give high values
In short: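 This yeast growth screen uses a strain with defined DNA-repair lesions; compound-treated growth is compared with vehicle-treated growth.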

[9] = NCI Yeast Anticancer Drug Screen. Data for the CLN2oe strain (AID 163);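 further: 0% = growth of vehicle-only control cultures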; details: S. cerevisiae CLN2oe strain, hits give high values
In short: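 Whole-cell yeast growth assay. A strain engineered for altered cell-cycle control received compound, and inhibition relative to vehicle-treated cultures was recorded.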

[10] = NCI Yeast Anticancer Drug Screen. Data for the cln2 rad14 strain (AID 165);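 further: 0% = growth equal to vehicle treated cultures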; details: S. cerevisiae cln2 rad14 strain, hits give high values
In short: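 Yeast strain cln2 rad14, bearing defects in cell cycle control and DNA repair, serves as the test system; values reflect growth inhibition compared with vehicle.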

[11] = NCI Yeast Anticancer Drug Screen. Data for the bub3 strain (AID 167); details: S. cerevisiae bub3 mutant strain, hits give high values
In short: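 In this screen, a yeast mutant lacking normal mitotic checkpoint function is challenged with compound. Relative growth versus vehicle gives the inhibition value.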

[12] = NCI Yeast Anticancer Drug Screen. Data for the wt2 strain (AID 169);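 further: 0% = growth of vehicle-treated yeast cultures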; details: S. cerevisiae wt2 strain growth inhibition, hits give high values
In short: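 Treated yeast vs. vehicle-treated yeast: growth inhibition determined.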

[13] = NCI Yeast Anticancer Drug Screen. Data for the mlh1 strain (AID 171);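 further: 0% = growth of vehicle-treated control cultures of the same strain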; details: S. cerevisiae mlh1 strain growth inhibition, hits give high values
In short: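 A yeast strain with a defined genetic lesion serves as the test organism. Cultures receive compound or vehicle, and growth is measured.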

[14] = NCI Yeast Anticancer Drug Screen. Data for the sgs1 strain (AID 173);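 further: 0% = growth of vehicle-only control cultures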; details: S. cerevisiae sgs1 mutant, hits give high values
In short: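 A genetically defined yeast mutant is incubated with the test compound, and its growth is compared to that of the same strain given vehicle.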

[15] = NCI Yeast Anticancer Drug Screen. Data for the rad18 strain (AID 177); details: S. cerevisiae rad18 mutant growth inhibition, hits give high values
In short: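 Measured value is growth inhibition of a yeast strain bearing a DNA repair alteration, referenced to vehicle-treated cells.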

[16] = NCI Yeast Anticancer Drug Screen. Data for the mlh1 rad18 strain (AID 175); details: S. cerevisiae mlh1 rad18 strain growth inhibition, hits give high values
In short: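 Steps: expose repair-defective yeast to compound; measure growth; express inhibition against vehicle-treated controls.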

[17] = at 5.0 µM (retest, dose inferred, filed as 0.5)
[18] = at 50.0 µM (retest, dose inferred, filed as 5.0)

Measured: growth inhibition

Cn1c2ccccc2c(=O)c2cc(NC(=O)CCCCC(=O)Nc3ccc4c(c3)c(=O)c3ccccc3n4C)ccc21
active: [1]; at 33.0 µM 76% | [1]; at 100.0 µM 87% | [3]; at 100.0 µM 80% | [5]; at 33.0 µM 76% | [5]; [18] 82% | [5]; at 50.0 µM 80.5% | [5]; at 100.0 µM 78% | [15]; at 100.0 µM 79%
inactive: [1]; at 1.2 µM 0% | [1]; at 3.7 µM 6% | [1]; at 11.0 µM 35% | [2]; at 1.2 µM 4% | [2]; at 3.7 µM -4% | [2]; at 11.0 µM -1% | [2]; at 33.0 µM 4% | [2]; at 100.0 µM 20% | [3]; at 1.2 µM -1% | [3]; at 3.7 µM 4% | [3]; at 11.0 µM 14% | [3]; at 33.0 µM 55% | [4]; at 1.2 µM 1% | [4]; at 3.7 µM 6% | [4]; at 11.0 µM -9% | [4]; at 33.0 µM -3% | [4]; at 100.0 µM 46% | [5]; at 1.2 µM 0% | [5]; at 3.7 µM 11% | [5]; [17] 9% | [5]; at 11.0 µM 41% | [6]; at 1.2 µM -5% | [6]; at 3.7 µM -2% | [6]; [17] -7% | [6]; at 11.0 µM 2% | [6]; at 33.0 µM 13% | [6]; [18] 6% | [6]; at 50.0 µM 12.4% | [6]; at 100.0 µM 47% | [7]; at 1.2 µM -1% | [7]; at 3.7 µM 3% | [7]; at 11.0 µM 3% | [7]; at 33.0 µM 17% | [7]; at 100.0 µM 58% | [8]; [17] -4% | [8]; [18] 16% | [8]; at 50.0 µM -1.45% | [9]; at 1.2 µM -6% | [9]; at 3.7 µM -4% | [9]; at 11.0 µM -8% | [9]; at 33.0 µM 3% | [9]; at 100.0 µM 27% | [10]; [17] -1% | [10]; [18] 5% | [10]; at 50.0 µM -12.1% | [11]; at 1.2 µM -4% | [11]; at 3.7 µM -5% | [11]; [17] 1% | [11]; at 11.0 µM -5% | [11]; at 33.0 µM -3% | [11]; [18] 10% | [11]; at 50.0 µM -22.2% | [11]; at 100.0 µM 19% | [12]; at 1.2 µM -3% | [12]; at 3.7 µM -2% | [12]; at 11.0 µM -1% | [12]; at 33.0 µM 10% | [12]; at 100.0 µM 40% | [13]; at 1.2 µM 0% | [13]; at 3.7 µM 2% | [13]; at 11.0 µM 3% | [13]; at 33.0 µM 24% | [13]; at 100.0 µM 66% | [14]; at 1.2 µM -5% | [14]; at 3.7 µM -6% | [14]; at 11.0 µM -6% | [14]; at 33.0 µM 4% | [14]; at 100.0 µM 49% | [15]; at 1.2 µM 1% | [15]; at 3.7 µM 0% | [15]; at 11.0 µM 3% | [15]; at 33.0 µM 49%

CC1CCN(CCC(=O)c2ccc(Cl)cc2)CC1
active: [5]; at 50.0 µM 77.5% | [8]; at 50.0 µM 75.5% | [10]; at 50.0 µM 73.6% | [11]; at 50.0 µM 81.7%
inactive: [1]; at 1.2 µM 4% | [1]; at 3.7 µM 8% | [1]; at 11.0 µM 28% | [1]; at 33.0 µM 41% | [1]; at 100.0 µM 53% | [2]; at 1.2 µM -1% | [2]; at 3.7 µM -1% | [2]; at 11.0 µM -1% | [2]; at 33.0 µM 7% | [2]; at 100.0 µM 16% | [3]; at 1.2 µM -1% | [3]; at 3.7 µM -1% | [3]; at 11.0 µM -1% | [3]; at 33.0 µM -2% | [3]; at 100.0 µM -7% | [4]; at 1.2 µM -1% | [4]; at 3.7 µM 4% | [4]; at 11.0 µM 20% | [4]; at 33.0 µM 35% | [4]; at 100.0 µM 52% | [5]; at 1.2 µM 12% | [5]; at 3.7 µM 19% | [5]; [17] 5% | [5]; at 11.0 µM 32% | [5]; at 33.0 µM 52% | [5]; [18] 36% | [5]; at 100.0 µM 56% | [6]; at 1.2 µM 0% | [6]; at 3.7 µM 1% | [6]; [17] 9% | [6]; at 11.0 µM 3% | [6]; at 33.0 µM 17% | [6]; [18] 37% | [6]; at 50.0 µM 29.1% | [6]; at 100.0 µM 27% | [7]; at 1.2 µM 19% | [7]; at 3.7 µM 36% | [7]; at 11.0 µM 33% | [7]; at 33.0 µM 39% | [7]; at 100.0 µM 45% | [8]; [17] 16% | [8]; [18] 50% | [9]; at 1.2 µM 8% | [9]; at 3.7 µM 17% | [9]; at 11.0 µM 36% | [9]; at 33.0 µM 49% | [9]; at 100.0 µM 55% | [10]; [17] 14% | [10]; [18] 45% | [11]; at 1.2 µM 1% | [11]; at 3.7 µM 6% | [11]; [17] 18% | [11]; at 11.0 µM 11% | [11]; at 33.0 µM 24% | [11]; [18] 50% | [11]; at 100.0 µM 31% | [12]; at 1.2 µM 0% | [12]; at 3.7 µM 1% | [12]; at 11.0 µM 18% | [12]; at 33.0 µM 5% | [12]; at 100.0 µM 21% | [13]; at 1.2 µM 2% | [13]; at 3.7 µM 14% | [13]; at 11.0 µM 26% | [13]; at 33.0 µM 26% | [13]; at 100.0 µM 40% | [14]; at 1.2 µM 5% | [14]; at 3.7 µM 32% | [14]; at 11.0 µM 45% | [14]; at 33.0 µM 62% | [14]; at 100.0 µM 66% | [16]; [17] 21% | [16]; [18] 52% | [16]; at 50.0 µM 58.1% | [15]; at 1.2 µM 5% | [15]; at 3.7 µM 18% | [15]; at 11.0 µM 17% | [15]; at 33.0 µM 28% | [15]; at 100.0 µM 42%
